# Pf growth 96h = Primary qHTS for delayed death inhibitors of the malarial parasite plastid, 96 hour incubation; Potency, µM (doses to about 28.7 µM), actives largely listed as inhibitors; P. falciparum luciferase reporter growth, 96 h; 6.9% of 320,000 active
#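 Parasite growth measured via integrated firefly luciferase reporter in P. falciparum. Infected erythrocytes at 2% hematocrit, 0.05% parasitemia final were treated 96 hours at 37 C under 5% CO2, and luminescence was read.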
# Sm TGR inh = qHTS Assay for the Inhibitors of Schistosoma Mansoni Peroxiredoxins | purified TGR, DTNB reduction, TNB absorbance 405 nm | Potency, µM (titrated, usually from 114 µM), most hits filed as inhibitors | AID 485364, 2010 | Schistosoma mansoni thioredoxin glutathione reductase (TGR), Q962Y6 | 3% of 360,000 active; note: nearly all actives have a fitted effect of over 60% in size
#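 Kinetic colorimetric format: TGR-catalysed, NADPH-driven DTNB reduction monitored via TNB absorbance. Enzyme dispensed at 20 nM; compound exposure 15 min at room temperature before reaction start.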
# NS1 function inh = qHTS Assay for Inhibitors of Influenza NS1 Protein Function; Potency, µM (titrated, usually from 46.1 µM); 0.4% of 270,000 active; calls by dose curve; note: actives are rising curves; nearly all actives have a fitted effect of over 50% in size
#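 Growth recovery, yeast-based: influenza A NS1 expressed in S. cerevisiae causes slow growth, and suppressors are detected by OD600. The parent strain without NS1 is used as positive control.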
# Pf growth 48h = Primary qHTS for delayed death inhibitors of the malarial parasite plastid, 48 hour incubation. P. falciparum luciferase growth in erythrocytes, 48 h. 5.9% of 310,000 active. AID 504832, 2011. Potency, µM (series often up to 28.7 µM), most hits filed as inhibitors
#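 Firefly luciferase activity from engineered P. falciparum reports growth; inhibitors lower the luminescent signal. Cultures contained 2% hematocrit erythrocytes at 0.1% final parasitemia.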
# AMA1 RON2 block = qHTS for Inhibitors of AMA1-RON; Towards Development of Antimalarial Drug Lead: Primary Screen | 0.2% of 360,000 active | AID 720542, 2013 | Plasmodium falciparum AMA1 (3D7) - RON2 peptide interaction | Potency, µM (highest dose often 58.2 µM), hits mostly inhibitors | AlphaScreen AMA1-biotinylated RON2 peptide binding; note: nearly all actives have a fitted effect of over 45% in size
#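 AMA1 (3D7) with his tag at 25 nM final met compounds first, then biotinylated RON2 peptide at 25 nM; detection used donor plus acceptor beads, 10 µg/mL apiece, read by AlphaScreen after 30 min at room temperature.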
# Hits are given with their value; i = inactive; ? = inconclusive; nt = no result shown; [ ] = another dose, or the depositor's remark. In the library only some 11% were active in any assay of this set; here they are far more common. Unless noted, calls come from the whole dose curve; as a rule, active = well fitted curve in the direction sought with a large enough effect; inconclusive = small, poorly fitted or top-dose-only effect, or another doubt; inactive = no such curve, though single readings can be large; an effect the other way counts as inactive or inconclusive.
SMILES,Pf growth 96h,Sm TGR inh,NS1 function inh,Pf growth 48h,AMA1 RON2 block
COc1ccc(OC)c(CCNC(=O)CN2C(=O)COc3ccc(S(=O)(=O)N4CCCCCC4)cc32)c1,nt,i,nt,nt,nt
Cc1ccc(/C=C2\SC(=S)N(/N=C/c3cc([N+](=O)[O-])ccc3O)C2=O)o1,?,8.91µM,nt,?,i
CC(C)[C@H](NC(=O)c1ccc(Cl)cc1Cl)C(=O)NNc1cccc(C(=O)O)c1,nt,nt,nt,nt,i
COC(=O)CCC(=O)OC1(C)C(=O)C=C2C=C(C3CC3)N(CC(C)C)C=C2C1=O (stereo not given),1.85µM,i,i,2.94µM,nt
COCCNC(=S)N(CCc1c(C)[nH]c2ccc(C)cc12)Cc1cc(OC)c(OC)c(OC)c1,9.28µM,i,i,?,i
COc1ccc2c(c1)c(=O)c(S(=O)(=O)c1ccc(C)c(C)c1)cn2CC(=O)Nc1ccccc1,nt,i,nt,nt,nt
COc1ccc(-c2cn[nH]c2-c2ccc(O)cc2O)cc1OC,9.3µM,i,i,?,i
CCCn1cc(SCC(=O)NC2CCCC2)c2ccccc21,?,i,i,9.3µM,i
CCNC(=O)C1Cc2ccccc2CN1S(=O)(=O)c1ccc(F)cc1 (stereo not given),i,i,i,0.828µM,i
COc1ccc2cc3cc(C(=O)NCc4ccccn4)oc3nc2c1,i,i,i,6.57µM,i
CCOC(=O)C1=C(C)NC(C)=C(C(=O)OCCNC(=O)c2cccnc2)C1c1cccc([N+](=O)[O-])c1 (stereo not given),9.3µM,i,i,?,i
CC(=O)Nc1ccc(NC(=O)c2nc(S(=O)(=O)Cc3cccc(C)c3)ncc2Cl)cc1,?,7.08µM,i,i,i
CC(Oc1cccc(Br)c1)C(=O)NNC(=O)c1ccccn1 (stereo not given),nt,nt,nt,nt,i
O=C(NC1CCC(NC(=O)C(F)(F)C(F)F)CC1)C(F)(F)C(F)F (stereo not given),13µM,i[11.4 µM],i,nt,i
Cc1ccc2c(CN3CCN(S(=O)(=O)c4ccc(Cl)cc4)CC3)cc(=O)oc2c1C,?,i,nt,4.1µM,i
O=C(Cn1c(=O)cnc2ccccc21)Nc1cccc(S(=O)(=O)N2CCCCC2)c1,?,i,nt,?,i
COc1cccc(C(=O)Nc2ccccc2C(=O)OCc2cc(=O)n3nc(C)sc3n2)c1,nt,i,nt,nt,nt
CN(Cc1ccccc1)C(=O)c1ccc(NC(=O)Cc2cccc(NC(=O)C3CCCN(C(=O)C4CCCC4)C3)c2)cc1 (stereo not given),i,i,nt,12µM,i
CCOC(=O)c1cc(-c2ccccc2)n(-c2cccc(C(=O)Nc3cccc(SC)c3)c2)c1C,nt,i,nt,nt,nt
CO[C@H]1C=CO[C@@]2(C)Oc3c(C)c(O)c4c(O)c(c5c(c4c3C2=O)NC2(CCN(CC(C)C)CC2)N=5)=NC(=O)C(C)=CC=C[C@H](C)[C@H](O)[C@@H](C)[C@@H](O)[C@@H](C)[C@H](OC(C)=O)[C@@H]1C,nt,i,nt,nt,nt
O=C(NC(=S)Nc1ccc(N2CCOCC2)cc1)c1cccc([N+](=O)[O-])c1,i,39.8µM,i,i,i
COc1ccc(C(CC(=O)Nc2cc(OC)c(OC)c(OC)c2)N2Cc3ccccc3C2=O)cc1 (stereo not given),nt,i,nt,nt,nt
CCOC(=O)Nc1ccc2c(c1)N(C(=O)N(CC)CC)c1ccccc1CC2,?,i,i,12µM,i[11.6 µM]
CCC(=O)N1CCc2cc(Br)cc(S(=O)(=O)NCc3cccc(OC)c3)c21,nt,i,nt,nt,nt
Cn1c(=O)cc(OCC(=O)NCCCN2CCN(c3cccc(Cl)c3)CC2)c2ccccc21,12µM,i,i,?,i
SMILES,Pf growth 96h,Sm TGR inh,NS1 function inh,Pf growth 48h,AMA1 RON2 block
CC(C)Oc1ccc(C2CC(=O)NC2=O)cc1 (stereo not given),4.1µM,i,i,i,i
O=C(Nc1cccc(Br)c1)c1ccc(Cl)c(S(=O)(=O)N2CCOCC2)c1,i,i,i,6.6µM,i
COc1ccc(-n2nnc3c(SCC(=O)c4ccccc4)ncnc32)cc1,1.9µM,i,i,i,i
COc1ccc(NC(=O)c2c(F)cccc2Cl)cc1S(=O)(=O)N1CCOCC1,nt,nt,nt,nt,i
O=C(COc1ccccc1)Nc1ccc2nc(SCC(=O)N3CCc4ccccc43)sc2c1,nt,i,nt,nt,nt
CCOc1ccc(N2CC(NC(=O)/C=C\c3ccc4c(c3)OCO4)CC2=O)cc1 (stereo not given),nt,i,nt,nt,nt
COc1ccc(C2N(C(C)=O)CCCN2S(=O)(=O)c2ccc(C)cc2)cc1 (stereo not given),i,i,i,?,i

# High-throughput results as filed in PubChem BioAssay.
